Experimental data as given in ChEMBL document CHEMBL2218924, “A broad activity screen in support of a chemogenomic map for kinase signalling research and drug discovery” (Biochem J, 2013).

Tests used:
[1] = molecular target: T1, Testis-specific serine/threonine-protein kinase 1 (Homo sapiens) (UniProt Q9BXA7); conditions: at 1 µM
T1 sequence (whole entry): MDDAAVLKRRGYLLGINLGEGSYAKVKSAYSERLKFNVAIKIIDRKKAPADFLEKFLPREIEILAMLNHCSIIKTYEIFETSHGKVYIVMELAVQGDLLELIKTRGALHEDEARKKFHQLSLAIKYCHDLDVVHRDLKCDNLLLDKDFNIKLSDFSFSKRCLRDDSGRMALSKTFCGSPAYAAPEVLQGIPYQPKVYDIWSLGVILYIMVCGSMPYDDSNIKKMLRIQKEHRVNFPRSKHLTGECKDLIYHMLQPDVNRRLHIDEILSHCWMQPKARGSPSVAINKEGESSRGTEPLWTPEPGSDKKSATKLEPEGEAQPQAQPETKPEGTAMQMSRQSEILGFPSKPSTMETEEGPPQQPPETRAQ

[2] = molecular target: T1, Testis-specific serine/threonine-protein kinase 1 (Homo sapiens); conditions: at 10 µM
[3] = molecular target: T2, Testis-specific serine/threonine-protein kinase 2 (Homo sapiens) (UniProt Q96PF2); conditions: at 10 µM
T2 sequence (whole entry): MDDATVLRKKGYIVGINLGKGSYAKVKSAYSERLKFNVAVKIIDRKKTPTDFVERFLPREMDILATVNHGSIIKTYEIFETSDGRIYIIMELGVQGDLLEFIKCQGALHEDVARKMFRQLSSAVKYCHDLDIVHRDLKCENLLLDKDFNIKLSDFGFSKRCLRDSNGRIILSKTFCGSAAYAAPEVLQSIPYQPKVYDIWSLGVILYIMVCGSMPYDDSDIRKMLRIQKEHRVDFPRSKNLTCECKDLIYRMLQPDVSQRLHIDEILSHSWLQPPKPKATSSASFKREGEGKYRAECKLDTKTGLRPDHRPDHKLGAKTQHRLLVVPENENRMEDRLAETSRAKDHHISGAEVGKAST

[4] = molecular target: Angiopoietin-1 receptor (Homo sapiens) (UniProt Q02763); conditions: at 1 µM
[5] = molecular target: Angiopoietin-1 receptor (Homo sapiens) (UniProt Q02763); conditions: at 10 µM
[6] = molecular target: High affinity nerve growth factor receptor (Homo sapiens) (UniProt P04629); conditions: at 1 µM
[7] = molecular target: High affinity nerve growth factor receptor (Homo sapiens) (UniProt P04629); conditions: at 10 µM
[8] = molecular target: BDNF/NT-3 growth factors receptor (Homo sapiens) (UniProt Q16620); conditions: at 1 µM
[9] = molecular target: BDNF/NT-3 growth factors receptor (Homo sapiens) (UniProt Q16620); conditions: at 10 µM
[10] = molecular target: T3, Tyrosine-protein kinase TXK (Homo sapiens) (UniProt P42681); conditions: at 1 µM
T3 sequence (whole entry): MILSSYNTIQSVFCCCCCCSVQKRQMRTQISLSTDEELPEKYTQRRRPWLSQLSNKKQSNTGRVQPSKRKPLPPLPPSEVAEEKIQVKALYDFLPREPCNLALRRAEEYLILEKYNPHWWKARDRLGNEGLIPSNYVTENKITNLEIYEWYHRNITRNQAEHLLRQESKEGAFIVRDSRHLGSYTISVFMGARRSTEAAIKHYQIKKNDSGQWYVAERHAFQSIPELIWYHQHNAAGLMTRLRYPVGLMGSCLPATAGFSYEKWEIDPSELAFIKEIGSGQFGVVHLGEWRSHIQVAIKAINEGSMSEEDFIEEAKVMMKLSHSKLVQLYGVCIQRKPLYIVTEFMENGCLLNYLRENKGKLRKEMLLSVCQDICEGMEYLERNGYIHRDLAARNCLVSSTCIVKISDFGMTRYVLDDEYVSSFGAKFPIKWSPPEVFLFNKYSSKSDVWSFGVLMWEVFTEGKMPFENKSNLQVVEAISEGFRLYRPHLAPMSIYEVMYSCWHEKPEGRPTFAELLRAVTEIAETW

[11] = molecular target: T3, Tyrosine-protein kinase TXK (Homo sapiens); conditions: at 10 µM
[12] = molecular target: T4, Serine/threonine-protein kinase ULK2 (Homo sapiens) (UniProt Q8IYT8); conditions: at 1 µM
T4 sequence (whole entry): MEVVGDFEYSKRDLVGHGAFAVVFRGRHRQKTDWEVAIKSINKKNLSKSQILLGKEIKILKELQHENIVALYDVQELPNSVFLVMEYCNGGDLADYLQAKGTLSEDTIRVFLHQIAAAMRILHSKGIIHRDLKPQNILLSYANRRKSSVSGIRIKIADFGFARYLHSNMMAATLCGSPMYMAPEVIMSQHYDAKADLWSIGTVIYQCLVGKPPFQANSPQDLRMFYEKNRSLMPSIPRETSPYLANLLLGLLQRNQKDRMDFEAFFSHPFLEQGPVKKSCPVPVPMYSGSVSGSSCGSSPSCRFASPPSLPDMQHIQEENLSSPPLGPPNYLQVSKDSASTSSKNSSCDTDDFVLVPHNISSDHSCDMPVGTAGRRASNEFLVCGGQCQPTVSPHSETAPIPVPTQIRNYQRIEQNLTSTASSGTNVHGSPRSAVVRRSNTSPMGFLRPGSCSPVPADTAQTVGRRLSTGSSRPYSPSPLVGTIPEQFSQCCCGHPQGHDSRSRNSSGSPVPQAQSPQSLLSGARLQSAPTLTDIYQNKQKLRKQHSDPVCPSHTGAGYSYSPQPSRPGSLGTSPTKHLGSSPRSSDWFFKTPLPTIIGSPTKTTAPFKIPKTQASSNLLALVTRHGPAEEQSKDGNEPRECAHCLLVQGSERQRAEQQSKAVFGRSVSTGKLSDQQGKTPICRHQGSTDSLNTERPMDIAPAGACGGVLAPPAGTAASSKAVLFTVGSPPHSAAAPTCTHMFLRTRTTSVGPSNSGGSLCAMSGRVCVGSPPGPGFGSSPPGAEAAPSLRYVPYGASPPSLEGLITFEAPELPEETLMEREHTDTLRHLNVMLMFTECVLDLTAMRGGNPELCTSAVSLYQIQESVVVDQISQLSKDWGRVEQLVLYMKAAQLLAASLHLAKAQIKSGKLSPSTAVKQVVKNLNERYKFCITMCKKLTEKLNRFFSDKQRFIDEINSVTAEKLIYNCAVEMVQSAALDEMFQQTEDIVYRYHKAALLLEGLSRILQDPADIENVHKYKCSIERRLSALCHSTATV

[13] = molecular target: T5, Serine/threonine-protein kinase ULK3 (Homo sapiens) (UniProt Q6PHR2); conditions: at 10 µM
T5 sequence (whole entry): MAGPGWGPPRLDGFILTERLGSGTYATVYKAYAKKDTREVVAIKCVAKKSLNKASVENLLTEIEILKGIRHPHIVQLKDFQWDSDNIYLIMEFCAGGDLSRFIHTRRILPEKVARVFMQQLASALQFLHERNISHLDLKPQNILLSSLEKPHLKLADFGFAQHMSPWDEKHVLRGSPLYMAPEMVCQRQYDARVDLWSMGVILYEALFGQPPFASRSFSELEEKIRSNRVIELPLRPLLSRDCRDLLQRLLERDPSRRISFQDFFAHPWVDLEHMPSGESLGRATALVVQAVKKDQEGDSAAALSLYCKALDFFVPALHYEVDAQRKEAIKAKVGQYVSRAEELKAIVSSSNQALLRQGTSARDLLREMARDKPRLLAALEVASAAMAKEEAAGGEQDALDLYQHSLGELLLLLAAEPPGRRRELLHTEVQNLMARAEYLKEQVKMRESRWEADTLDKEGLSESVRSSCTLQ

[14] = molecular target: Serine/threonine-protein kinase VRK2 (Homo sapiens) (UniProt Q86Y07); conditions: at 1 µM
[15] = molecular target: Serine/threonine-protein kinase VRK2 (Homo sapiens) (UniProt Q86Y07); conditions: at 10 µM
[16] = molecular target: Serine/threonine-protein kinase WNK2 (Homo sapiens) (UniProt Q9Y3S1); conditions: at 1 µM;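 note: residual WNK2 kinase activity expressed as percent of uninhibited control, assayed in MOPS buffer at pH 7.0 containing EDTA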
[17] = molecular target: T6, Tyrosine-protein kinase Tec (Homo sapiens) (UniProt P42680); conditions: at 1 µM
T6 sequence (whole entry): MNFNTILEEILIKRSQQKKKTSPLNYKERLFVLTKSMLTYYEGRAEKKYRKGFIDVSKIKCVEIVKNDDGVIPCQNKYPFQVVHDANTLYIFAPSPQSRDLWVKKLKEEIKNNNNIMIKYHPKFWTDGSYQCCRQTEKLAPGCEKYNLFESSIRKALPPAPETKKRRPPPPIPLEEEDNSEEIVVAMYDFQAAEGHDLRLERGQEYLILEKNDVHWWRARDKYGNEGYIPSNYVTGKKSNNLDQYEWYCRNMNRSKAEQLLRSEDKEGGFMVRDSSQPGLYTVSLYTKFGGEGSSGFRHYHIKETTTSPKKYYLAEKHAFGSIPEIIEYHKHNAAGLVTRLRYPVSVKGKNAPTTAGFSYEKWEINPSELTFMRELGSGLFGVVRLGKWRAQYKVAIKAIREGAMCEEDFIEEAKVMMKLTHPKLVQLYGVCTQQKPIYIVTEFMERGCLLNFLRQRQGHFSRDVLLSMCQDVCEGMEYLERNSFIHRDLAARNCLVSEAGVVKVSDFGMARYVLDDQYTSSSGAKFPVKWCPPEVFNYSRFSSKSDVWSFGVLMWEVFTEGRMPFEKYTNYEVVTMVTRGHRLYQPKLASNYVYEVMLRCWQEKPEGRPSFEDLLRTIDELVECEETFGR

[18] = molecular target: T6, Tyrosine-protein kinase Tec (Homo sapiens); conditions: at 10 µM
[19] = molecular target: T4, Serine/threonine-protein kinase ULK2 (Homo sapiens); conditions: at 10 µM
[20] = molecular target: T5, Serine/threonine-protein kinase ULK3 (Homo sapiens); conditions: at 1 µM

Sequence of BDNF/NT-3 growth factors receptor (Homo sapiens) (Q16620 32-822 limits assumed): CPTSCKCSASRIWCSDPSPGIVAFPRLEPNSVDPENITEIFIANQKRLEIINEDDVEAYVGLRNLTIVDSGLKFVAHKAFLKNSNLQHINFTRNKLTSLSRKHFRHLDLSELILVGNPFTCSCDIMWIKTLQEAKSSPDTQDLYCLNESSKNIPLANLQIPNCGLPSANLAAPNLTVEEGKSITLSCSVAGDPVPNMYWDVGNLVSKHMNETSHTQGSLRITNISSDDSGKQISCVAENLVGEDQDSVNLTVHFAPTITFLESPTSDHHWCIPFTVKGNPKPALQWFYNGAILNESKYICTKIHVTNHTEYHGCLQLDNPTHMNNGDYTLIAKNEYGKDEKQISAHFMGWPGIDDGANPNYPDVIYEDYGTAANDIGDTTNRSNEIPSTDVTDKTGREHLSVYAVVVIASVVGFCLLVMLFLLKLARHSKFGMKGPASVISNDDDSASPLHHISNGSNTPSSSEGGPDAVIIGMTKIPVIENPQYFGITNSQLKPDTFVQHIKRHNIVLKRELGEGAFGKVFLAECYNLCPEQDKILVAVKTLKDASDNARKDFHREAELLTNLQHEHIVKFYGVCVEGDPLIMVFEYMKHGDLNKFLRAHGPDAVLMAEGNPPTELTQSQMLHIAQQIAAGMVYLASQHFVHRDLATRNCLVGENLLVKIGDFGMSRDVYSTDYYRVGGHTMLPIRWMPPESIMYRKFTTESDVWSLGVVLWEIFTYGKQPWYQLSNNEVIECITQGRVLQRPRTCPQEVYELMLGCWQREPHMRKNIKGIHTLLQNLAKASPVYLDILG
Sequence of Serine/threonine-protein kinase VRK2 (Homo sapiens) (Q86Y07 whole entry): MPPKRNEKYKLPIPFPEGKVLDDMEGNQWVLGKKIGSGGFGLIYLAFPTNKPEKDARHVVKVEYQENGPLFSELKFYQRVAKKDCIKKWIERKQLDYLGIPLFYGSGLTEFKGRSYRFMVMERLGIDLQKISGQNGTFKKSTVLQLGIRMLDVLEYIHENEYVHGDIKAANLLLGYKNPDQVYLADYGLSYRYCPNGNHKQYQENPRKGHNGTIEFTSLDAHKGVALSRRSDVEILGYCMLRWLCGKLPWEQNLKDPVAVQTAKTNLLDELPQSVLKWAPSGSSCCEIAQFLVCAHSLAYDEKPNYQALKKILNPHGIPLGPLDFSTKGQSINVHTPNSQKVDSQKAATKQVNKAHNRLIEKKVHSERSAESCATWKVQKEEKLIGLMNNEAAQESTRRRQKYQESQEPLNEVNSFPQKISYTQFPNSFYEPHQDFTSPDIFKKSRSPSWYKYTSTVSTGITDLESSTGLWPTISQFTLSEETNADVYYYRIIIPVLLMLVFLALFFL
Sequence of Angiopoietin-1 receptor (Homo sapiens) (Q02763 whole entry): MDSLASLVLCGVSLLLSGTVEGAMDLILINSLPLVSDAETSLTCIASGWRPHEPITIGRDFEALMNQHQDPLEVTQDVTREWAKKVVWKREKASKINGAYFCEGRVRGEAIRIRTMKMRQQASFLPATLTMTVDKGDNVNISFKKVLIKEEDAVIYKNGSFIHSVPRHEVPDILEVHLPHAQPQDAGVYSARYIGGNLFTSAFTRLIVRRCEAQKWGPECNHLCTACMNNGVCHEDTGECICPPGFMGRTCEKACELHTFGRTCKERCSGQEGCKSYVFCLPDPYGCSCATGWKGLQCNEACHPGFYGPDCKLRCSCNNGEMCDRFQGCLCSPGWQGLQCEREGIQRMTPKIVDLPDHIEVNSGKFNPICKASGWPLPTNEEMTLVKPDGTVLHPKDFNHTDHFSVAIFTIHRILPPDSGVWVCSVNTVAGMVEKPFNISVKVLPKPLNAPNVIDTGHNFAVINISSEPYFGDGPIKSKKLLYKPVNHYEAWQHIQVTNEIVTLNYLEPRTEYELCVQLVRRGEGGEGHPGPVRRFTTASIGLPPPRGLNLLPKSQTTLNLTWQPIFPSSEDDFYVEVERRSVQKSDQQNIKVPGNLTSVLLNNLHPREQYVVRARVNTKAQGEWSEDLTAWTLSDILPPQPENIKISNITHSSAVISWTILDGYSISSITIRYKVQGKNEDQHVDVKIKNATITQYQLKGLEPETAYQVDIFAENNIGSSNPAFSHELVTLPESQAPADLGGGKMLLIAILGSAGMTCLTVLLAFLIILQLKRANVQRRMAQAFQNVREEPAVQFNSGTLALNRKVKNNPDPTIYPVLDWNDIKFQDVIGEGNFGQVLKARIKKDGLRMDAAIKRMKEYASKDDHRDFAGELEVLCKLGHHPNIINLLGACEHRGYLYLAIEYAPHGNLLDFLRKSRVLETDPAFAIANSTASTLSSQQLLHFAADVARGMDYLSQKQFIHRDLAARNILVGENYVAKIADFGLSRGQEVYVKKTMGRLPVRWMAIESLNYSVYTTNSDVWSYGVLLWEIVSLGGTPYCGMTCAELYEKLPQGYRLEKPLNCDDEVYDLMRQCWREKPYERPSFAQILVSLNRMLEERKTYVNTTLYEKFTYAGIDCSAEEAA
Sequence of High affinity nerve growth factor receptor (Homo sapiens) (P04629 33-796 limits assumed): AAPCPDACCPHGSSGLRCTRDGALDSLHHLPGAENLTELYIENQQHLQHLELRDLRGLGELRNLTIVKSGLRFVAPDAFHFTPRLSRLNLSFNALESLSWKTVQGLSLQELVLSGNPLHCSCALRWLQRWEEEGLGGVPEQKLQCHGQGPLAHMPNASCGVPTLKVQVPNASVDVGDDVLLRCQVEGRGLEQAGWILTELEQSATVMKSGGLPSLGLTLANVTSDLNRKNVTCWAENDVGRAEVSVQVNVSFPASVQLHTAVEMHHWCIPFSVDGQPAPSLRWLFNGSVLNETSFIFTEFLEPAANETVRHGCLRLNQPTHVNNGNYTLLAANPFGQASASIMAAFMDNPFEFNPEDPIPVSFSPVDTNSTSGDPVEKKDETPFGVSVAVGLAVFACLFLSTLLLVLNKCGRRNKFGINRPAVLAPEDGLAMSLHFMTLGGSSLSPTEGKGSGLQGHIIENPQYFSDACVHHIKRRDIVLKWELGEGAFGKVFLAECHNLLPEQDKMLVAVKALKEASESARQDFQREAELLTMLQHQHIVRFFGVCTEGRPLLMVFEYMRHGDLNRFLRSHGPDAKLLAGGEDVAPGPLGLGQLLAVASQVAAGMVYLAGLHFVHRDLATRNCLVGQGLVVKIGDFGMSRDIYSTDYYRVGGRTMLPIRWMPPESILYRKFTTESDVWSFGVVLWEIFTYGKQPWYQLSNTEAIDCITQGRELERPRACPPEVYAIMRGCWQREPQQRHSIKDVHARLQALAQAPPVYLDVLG

| SMILES | residual activity [1] | residual activity [2] | residual activity [3] | residual activity [4] | residual activity [5] | residual activity [6] | residual activity [7] | residual activity [8] | residual activity [9] | residual activity [10] | residual activity [11] | residual activity [12] | residual activity [13] | residual activity [14] | residual activity [15] | residual activity [16] | residual activity [17] | residual activity [18] | residual activity [19] | residual activity [20] |
| --- | --- | --- | --- | --- | --- | --- | --- | --- | --- | --- | --- | --- | --- | --- | --- | --- | --- | --- | --- | --- |
| Nc1ncnc2c1c(-c1ccc(Oc3ccccc3)cc1)cn2C1CCCC1 | 94% | 86% | 93% | 12% | 3% | 26% | -1% | 44% | -9% | 18% | 1% | 98% | 45% | 85% (inactive) | 72% | 103% (inactive) |  |  |  |  |
| CCN(CC)CCNC(=O)c1c(C)[nH]c(/C=C2\C(=O)Nc3ccc(Cl)cc32)c1C | 8% | 0% | 26% | 56% | 19% | -1% | 0% | 40% | -12% | 70% | 21% | 23% | 2% |  |  |  | 78% | 29% | 2% | 17% |
| O=C(CCCc1ccc(-c2ccccc2F)cc1)Nc1ccc(O)cc1 | 103% | 99% |  | 83% | 96% | 102% | 54% | 93% | 100% | 99% | 89% | 112% | 95% | 102% (inactive) | 96% | 104% (inactive) | 93% | 79% | 98% | 101% |
| CCCCc1c(-c2ccc(O)cc2)[nH]c2nccnc12 | 58% | 59% | 85% |  |  | 61% | 12% | 67% | 45% |  |  | 87% | 31% |  |  |  |  |  | 93% | 73% |
| Nc1n[nH]c2nc3ccccc3nc12 | 85% | 87% | 71% |  |  | 86% | 67% | 84% | 85% | 87% | 76% |  | 84% | 99% (inactive) | 86% |  | 81% | 86% | 92% | 87% |
| COc1ccc(Cl)cc1NC(=O)Nc1cc(C)nc2ccccc12 | 95% | 87% | 88% |  |  | 100% | 60% |  |  |  | 60% |  | 96% | 98% (inactive) | 94% |  | 93% | 55% | 85% |  |
